A selection: hits, their analogues and other compounds. The true share with any hit is near 15%.
TDP1 cell noCPT: qHTS for Inhibitors of human tyrosyl-DNA phosphodiesterase 1 (TDP1): qHTS in cells in absence of CPT. DT40 Tdp1-/- hTDP1 cells, no CPT, ATP luminescence, 48 h. Potency, µM (doses to about 46.2 µM), most hits filed as inhibitors. 420,000 compounds, 15% hits. AID 686978, 2013; also: nearly all actives have a fitted effect of over 55% in size
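Chicken DT40 Tdp1-/- cells complemented with human TDP1, screened without camptothecin (DMSO vehicle only), 400 cells/well. Compounds pin-transferred, cells incubated at 37 °C for at least 48 hr. Growth read as ATP-dependent luminescence (CellTiter-Glo, 30 min at RT).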
TDP1 cell CPT: qHTS for Inhibitors of human tyrosyl-DNA phosphodiesterase 1 (TDP1): qHTS in cells in presence of CPT; chicken DT40 Tdp1-/-;hTDP1 cells + 20 nM CPT, ATP luminescence, 48 h; Potency, µM (top dose mostly 46.2 µM), hits mostly inhibitors; 420,000 compounds, 12% hits; also: nearly all actives have a fitted effect of over 55% in size
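Chicken DT40 Tdp1-/- cells complemented with human TDP1, 400 cells/well, exposed to compounds plus 20 nM camptothecin for at least 48 h at 37 C; viability read as ATP content by CellTiter-Glo luminescence.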
ELG1 DNA repair: qHTS screen for small molecules that inhibit ELG1-dependent DNA repair in human embryonic kidney (HEK293T) cells expressing luciferase-tagged ELG1; AID 504467, 2011; HEK293T ELG1-luciferase reporter, luminescence, 16 h; DNA damage induced by 5-fluorouridine; Potency, µM (highest dose often 46.1 µM), most hits filed as inhibitors; 330,000 compounds, 2.3% hits; also: nearly all actives have a fitted effect of over 55% in size
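Cells (2,000 per well) received 5-fluorouridine plus test compound or DMSO and were incubated 16 hr at 37 °C, 5% CO2. Luciferase activity was read by luminescence 30 min after ONE-Glo addition; signal suppression marked inhibition of damage-induced ELG1 function.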
VP16 counter: VP16 counterscreen qHTS for inhibitors of ROR gamma transcriptional activity; Potency, µM (doses to about 53.6 µM), usual class: inhibitors; 310,000 compounds, 3.5% hits; AID 2546, 2010; Drosophila S2 Gal4-VP16 UAS-luciferase, luminescence, 20 h;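 also: Gal4-VP16 expression switched on by copper sulfate through the metallothionein promoter; nearly all actives have a fitted effect of over 50% in size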
ALOX12 inh: Primary qHTS assay for inhibitors of human arachidonate 12S-lipoxygenase (ALOX12): Round 2; Polyunsaturated fatty acid lipoxygenase ALOX12 (Homo sapiens), P18054; purified 12hLO, xylenol orange hydroperoxide absorbance; Potency, µM (highest dose often 108 µM), usual class: inhibitors; 580,000 compounds, 1.1% hits; AID 1671190, 2021
Target sequence (P18054 whole entry, looked up): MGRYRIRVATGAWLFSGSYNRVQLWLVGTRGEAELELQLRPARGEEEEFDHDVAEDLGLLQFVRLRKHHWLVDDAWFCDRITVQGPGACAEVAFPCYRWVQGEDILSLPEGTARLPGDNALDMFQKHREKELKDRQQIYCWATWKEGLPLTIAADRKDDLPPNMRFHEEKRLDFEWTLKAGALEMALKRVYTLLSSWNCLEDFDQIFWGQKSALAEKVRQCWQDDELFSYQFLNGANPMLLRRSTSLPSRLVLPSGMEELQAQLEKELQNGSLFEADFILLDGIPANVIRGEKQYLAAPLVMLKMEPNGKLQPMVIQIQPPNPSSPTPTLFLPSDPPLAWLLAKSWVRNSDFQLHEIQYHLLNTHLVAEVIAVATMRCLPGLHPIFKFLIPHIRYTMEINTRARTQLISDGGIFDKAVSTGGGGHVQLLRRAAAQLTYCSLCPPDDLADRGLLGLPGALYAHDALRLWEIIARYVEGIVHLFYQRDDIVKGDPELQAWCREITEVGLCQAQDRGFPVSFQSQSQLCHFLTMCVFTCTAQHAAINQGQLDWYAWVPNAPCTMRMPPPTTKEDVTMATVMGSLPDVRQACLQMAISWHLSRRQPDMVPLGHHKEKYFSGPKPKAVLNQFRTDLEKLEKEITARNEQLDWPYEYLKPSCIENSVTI
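Hydroperoxide product was detected by ferrous iron/xylenol orange as the 573 to 405 nm absorbance ratio. Arachidonic acid at 40 uM (final) was turned over for 30 min at room temperature by 150 nM human 12hLO, pH 7.0 Hepes buffer, after 15 min compound preincubation.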
RORgamma inh: qHTS for inhibitors of ROR gamma transcriptional activity; Nuclear receptor ROR-gamma (Mus musculus), P51450; Drosophila S2 Gal4-RORgamma UAS-luciferase reporter, 20 h; Potency, µM (titrated, usually from 53.6 µM), usual class: inhibitors; 310,000 compounds, 5.4% hits; also: nearly all actives have a fitted effect of over 60% in size
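In this cell-based reporter format, copper sulfate (700 uM final) drives Gal4–ROR gamma fusion expression from a metallothionein promoter in Drosophila Schneider cells; compounds preincubated 1 hr, reporter read after 20 hr at ambient temperature.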
Numbers stand for hits; n = inactive; u = inconclusive; x = no result given; ! = repeats disagree. Calls follow the shape of the dose curve; as a rule, active = well fitted curve in the direction sought with a large enough effect; inconclusive = small, poorly fitted or top-dose-only effect, or another doubt; inactive = no such curve, though single readings can be large; an effect the other way counts as inactive or inconclusive.

SMILES	TDP1 cell noCPT	TDP1 cell CPT	ELG1 DNA repair	VP16 counter	ALOX12 inh	RORgamma inh
Cc1nn(C)c2nc(NCCCOC3CCCC3)sc12	x	x	x	x	n	x
CCOC(=O)/C=c1\s/c(=C\c2ccc3cc(OC)ccc3c2)c(=O)n1CC(=O)NCc1ccc2c(c1)OCO2	9.2µM	6.5µM	u	n	n	n
CC(=O)Nc1cc(-c2ccc(C(=O)NC3CC3)cc2)cn2c(-c3cccc(C(C)=O)c3)cnc12	23.1µM	u	x	x	u	x
COc1cccc(N2C(=O)CCC2(C)C(=O)NC2CCCC2)c1 (configuration not stated)	x	x	x	x	n	x
CCc1nnc(NC(=O)CSc2nccn2Cc2ccccc2)s1	21µM	u	x	x	n	x
O=C(O)COc1ccccc1/C=N/O	x	x	x	x	n	x
N#Cc1ccc(NC(=O)COC(=O)c2ccccc2Oc2ccccc2)cc1	x	x	x	x	n	x
COc1ccc(N(C(=O)c2snc(C(N)=O)c2N)C(C(=O)NC2CCCCC2)c2ccc(C)o2)c(OC)c1 (configuration not stated)	21µM	12µM	n	n	n	n
CCOc1ccc(-c2[nH]ncc2-c2ccccc2)c(O)c1	u	n	n	u	u	12.6µM
Oc1ccccc1N=Nc1ccccc1O	4.6µM	4.6µM	u	n	u	1.4µM
COc1ccccc1-c1noc(-c2cc(OC)c(OC)c(OC)c2)n1	23.1µM	u	11.6µM	n	n	n
O=C(CSCc1cccs1)NCC1CCCO1 (configuration not stated)	x	x	x	x	n	x
CCNC(=O)c1c(NC(=O)c2ccc(C)cc2)sc2c1CCCC2	x	x	x	x	n	x
CCC(=O)N1CCc2cc(S(=O)(=O)CCC(=O)NCc3ccco3)ccc21	2.9µM	n	n	n	n	n
CN(CCCC(=O)OC(C)(C)C)C(=O)/C=C/c1ccc(Cl)cc1	x	x	x	x	n	x
CCN(CC)S(=O)(=O)c1ccc2c(c1)N(CC(=O)N1CCN(c3ccc(OC)cc3)CC1)C(=O)CO2	u	21µM	x	x	n	x
CCOc1ccc(N2C(=O)CC(Sc3ncccn3)C2=O)cc1 (configuration not stated)	u	18µM	n	u	n	u
CC(C)(C)c1nnc(Nc2cccc(Cl)c2)[nH]c1=O	x	x	x	x	n	x
CC(C)CC(=O)Nc1ccc2nc(SCC(=O)N3CCOCC3)sc2c1	u	n	x	x	n	x
COc1cc(CN(C)CC2CCCN(CCc3cccc(C(F)(F)F)c3)C2)ccc1O (configuration not stated)	23.1µM	u	n	n	u	n
CCCS(=O)(=O)Nc1ccc2c(c1)CC(=O)N2CC	x	x	x	x	n	x
O=c1[nH]c(/C=C/c2ccccc2Cl)nc2ccccc12	u	16.4µM	u	n	u	n
N#Cc1nc(/C=C/c2cccs2)oc1NC1CCCCC1	x	x	x	x	n	x
Cc1ccc(S(=O)(=O)N/N=C/c2ccc(O)cc2O)cc1[N+](=O)[O-]	n	n	u	u	n	n
O=C(NNC(=O)c1ccc(Cl)cc1Cl)c1cnccn1	25.9µM	u	n	u	n	u
CCC(=O)[C@@H](C)[C@@H](OC(C)=O)[C@H](C)C[C@@H](C)[C@H]1OC(=O)C[C@@]2(O)CC=C(C)C(O2)C(C)=CCCC[C@H](O[C@H]2C[C@@H](OC(N)=O)[C@H](OC(C)=O)[C@@H](C)O2)C=C[C@H](C)C[C@H]1C	2.9µM	u	x	x	n	x
Nc1ccc2cc3ccccc3cc2c1	u	u	x	n	n	n
COc1cccc(NC(=O)Cn2cc(S(=O)(=O)Cc3ccccc3F)c3ccccc32)c1	18µM	16µM	x	x	u	x
CC(=O)C1=C(O)C(=O)N(CCc2c[nH]c3ccccc23)C1c1ccc(O)cc1 (configuration not stated)	n	n	n	n	8.9µM	n
COC(=O)c1c(NC(=O)c2c(-c3c(Cl)cccc3Cl)noc2C)sc(C)c1C	x	x	x	x	n	x

Source: PubChem (National Center for Advancing Translational Sciences (NCATS))
